About 2,000 (36%) of roughly 5,500 compounds were called active. Roughly 18% stayed inconclusive and do not appear here. Cut-off read from the data, not from the text of the source: active = normalized growth mostly below about 0.91 (no sharp cut-off); inconclusive = no clear call, values can overlap the other calls; inactive = mostly above about 0.92. The list shows a part of the results.
Assay: chemical genetic growth profiling, strain panel (AID 1159580);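 note: tested at 20 µM; growth read once vehicle control cultures reached saturation at 30 °C; 1 = growth at the plate median or of vehicle wells; lower values mean less growth of the strain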
Conditions: growth OD

Measured: normalized growth

Cc1ccccc1OCC(O)CO (stereo not given)
inactive: S. cerevisiae deletion strains, locus YJR066W, strain TOR1, active compounds read low 0.913 | S. cerevisiae deletion strains, locus YJR075W, strain HOC1, active compounds read low 1.04 | S. cerevisiae deletion strains, locus YKL009W, strain mrt4, active compounds read low 0.987 | S. cerevisiae deletion strains, locus YKL068W, active compounds read low 0.996 | S. cerevisiae deletion strains, locus YKL085W, strain MDH1 (second series), active compounds read low 1.04 | S. cerevisiae deletion strains, locus YKL085W, strain MDH1, active compounds read low 1.04 | S. cerevisiae deletion strains, locus YKL160W, strain elf1, active compounds read low 0.986 | S. cerevisiae deletion strains, locus YKL190W, strain CNB1, active compounds read low 1.01 | S. cerevisiae deletion strains, locus YKR001C, strain vps1, active compounds read low 0.991 | S. cerevisiae deletion strains, locus YKR026C, strain gcn3, active compounds read low 0.928 | S. cerevisiae deletion strains, locus YKR091W, strain srl3, active compounds read low 0.984 | S. cerevisiae deletion strains, locus YLL001W, strain dnm1, active compounds read low 0.985 | S. cerevisiae deletion strains, locus YLL026W, active compounds read low 0.983 | S. cerevisiae deletion strains, locus YLL041C, strain sdh2, active compounds read low 0.985 | S. cerevisiae deletion strains, locus YLR027C, strain aat2, active compounds read low 0.957 | S. cerevisiae deletion strains, locus YLR039C, strain RIC1, active compounds read low 1.02 | S. cerevisiae deletion strains, locus YLR058C, strain SHM2, active compounds read low 1.02 | S. cerevisiae deletion strains, locus YLR102C, strain apc9, active compounds read low 0.991 | S. cerevisiae deletion strains, locus YLR113W, strain HOG1, active compounds read low 0.971 | S. cerevisiae deletion strains, locus YLR221C, strain rsa3, active compounds read low 0.982 | S. cerevisiae deletion strains, locus YLR258W, strain gsy2, active compounds read low 0.98 | S. cerevisiae deletion strains, locus YLR262C, strain YPT6 (second series), active compounds read low 0.973 | S. cerevisiae deletion strains, locus YLR262C, strain YPT6, active compounds read low 1.02 | S. cerevisiae deletion strains, locus YLR268W, strain sec22, active compounds read low 0.996 | S. cerevisiae deletion strains, locus YLR320W, strain mms22, active compounds read low 0.964 | S. cerevisiae deletion strains, locus YLR330W, strain CHS5, active compounds read low 1.01 | S. cerevisiae deletion strains, locus YLR342W, strain FKS1 (second series), active compounds read low 1.04 | S. cerevisiae deletion strains, locus YLR342W, strain FKS1, active compounds read low 0.966 | S. cerevisiae deletion strains, locus YLR357W, strain rsc2, active compounds read low 0.982 | S. cerevisiae deletion strains, locus YLR370C, strain arc18, active compounds read low 0.979 | S. cerevisiae deletion strains, locus YLR371W, strain rom2, active compounds read low 0.992 | S. cerevisiae deletion strains, locus YLR384C, strain iki3, active compounds read low 0.992 | S. cerevisiae deletion strains, locus YLR418C, strain cdc73, active compounds read low 1.01 | S. cerevisiae deletion strains, locus YML016C, strain PPZ1, active compounds read low 1.02 | S. cerevisiae deletion strains, locus YML032C, strain rad52, active compounds read low 0.992 | S. cerevisiae deletion strains, locus YML120C, strain ndi1, active compounds read low 0.965 | S. cerevisiae deletion strains, locus YML124C, strain tub3, active compounds read low 0.993 | S. cerevisiae deletion strains, locus YMR058W, strain fet3, active compounds read low 0.98 | S. cerevisiae deletion strains, locus YMR078C, strain ctf18, active compounds read low 0.995 | S. cerevisiae deletion strains, locus YMR125W, strain sto1, active compounds read low 0.953 | S. cerevisiae deletion strains, locus YMR129W, active compounds read low 0.99 | S. cerevisiae deletion strains, locus YMR205C, strain PFK2, active compounds read low 0.975 | S. cerevisiae deletion strains, locus YMR223W, strain ubp8, active compounds read low 0.991 | S. cerevisiae deletion strains, locus YMR231W, strain pep5, active compounds read low 0.988 | S. cerevisiae deletion strains, locus YMR263W, strain SAP30, active compounds read low 1.03 | S. cerevisiae deletion strains, locus YMR307W, strain GAS1, active compounds read low 1.09 | S. cerevisiae deletion strains, locus YNL067W, strain RPL9B, active compounds read low 1.03 | S. cerevisiae deletion strains, locus YNL071W, strain lat1, active compounds read low 0.977 | S. cerevisiae deletion strains, locus YNL183C, strain NPR1, active compounds read low 0.919 | S. cerevisiae deletion strains, locus YNL209W, strain ssb2, active compounds read low 0.984 | S. cerevisiae deletion strains, locus YNL233W, strain BNI4, active compounds read low 1.04 | S. cerevisiae deletion strains, locus YNL248C, strain rpa49, active compounds read low 0.977 | S. cerevisiae deletion strains, locus YNL250W, strain rad50, active compounds read low 0.995 | S. cerevisiae deletion strains, locus YNL271C, strain bni1, active compounds read low 0.989 | S. cerevisiae deletion strains, locus YNL298W, strain CLA4, active compounds read low 0.993 | S. cerevisiae deletion strains, locus YNL307C, strain MCK1, active compounds read low 0.994 | S. cerevisiae deletion strains, locus YNL322C, strain KRE1 (second series), active compounds read low 0.979 | S. cerevisiae deletion strains, locus YNL322C, strain KRE1, active compounds read low 1.01 | S. cerevisiae deletion strains, locus YNR049C, strain mso1, active compounds read low 0.955 | S. cerevisiae deletion strains, locus YNR052C, strain pop2, active compounds read low 0.991 | S. cerevisiae deletion strains, locus YOL006C, strain TOP1, active compounds read low 1.11 | S. cerevisiae deletion strains, locus YOL012C, strain htz1 0.987 | S. cerevisiae deletion strains, locus YOL147C, strain pex11, active compounds read low 0.992 | S. cerevisiae deletion strains, locus YOR001W, strain rrp6, active compounds read low 0.963 | S. cerevisiae deletion strains, locus YOR061W, strain CKA2, active compounds read low 1.02 | S. cerevisiae deletion strains, locus YOR069W, strain VPS5, active compounds read low 1.01 | S. cerevisiae deletion strains, locus YOR070C, strain gyp1, active compounds read low 0.969 | S. cerevisiae deletion strains, locus YOR080W, strain dia2, active compounds read low 0.968 | S. cerevisiae deletion strains, locus YOR083W, strain WHI5, active compounds read low 0.967 | S. cerevisiae deletion strains, locus YOR106W, strain vam3, active compounds read low 0.96 | S. cerevisiae deletion strains, locus YOR136W, strain idh2, active compounds read low 0.998 | S. cerevisiae deletion strains, locus YOR144C, strain elg1, active compounds read low 0.99 | S. cerevisiae deletion strains, locus YOR184W, strain ser1, active compounds read low 1.01 | S. cerevisiae deletion strains, locus YOR231W, strain MKK1, active compounds read low 0.974 | S. cerevisiae deletion strains, locus YOR265W, strain rbl2, active compounds read low 0.968 | S. cerevisiae deletion strains, locus YOR270C, strain vph1, active compounds read low 0.911 | S. cerevisiae deletion strains, locus YOR290C, strain snf2, active compounds read low 0.969 | S. cerevisiae deletion strains, locus YOR316C, strain cot1, active compounds read low 0.992 | S. cerevisiae deletion strains, locus YPL051W, strain arl3, active compounds read low 0.981 | S. cerevisiae deletion strains, locus YPL055C, strain LGE1, active compounds read low 1.07 | S. cerevisiae deletion strains, locus YPL078C, strain atp4, active compounds read low 0.971 | S. cerevisiae deletion strains, locus YPL106C, strain sse1, active compounds read low 0.958 | S. cerevisiae deletion strains, locus YPL240C, strain hsp82, active compounds read low 0.992 | S. cerevisiae deletion strains, locus YPL256C, strain CLN2, active compounds read low 0.974 | S. cerevisiae deletion strains, locus YPR119W, strain clb2, active compounds read low 0.997 | S. cerevisiae deletion strains, locus YPR141C, strain kar3, active compounds read low 0.989 | S. cerevisiae deletion strains, locus YPR163C, strain tif3, active compounds read low 0.991 | S. cerevisiae deletion strains, locus YPR167C, strain met16, active compounds read low 0.998 | S. cerevisiae deletion strains, strain wtn01, active compounds read low 1 | S. cerevisiae strains, strain wild type, active compounds read low 1.02

— PubChem BioAssay AID1159580 (chemical genetic matrix, 2015)
